Screens: PubChem BioAssay, National Center for Advancing Translational Sciences (NCATS)
Only some compounds are listed: those with a hit (about 5.7% of all), similar ones and a draw of the others.
B2AR arrestin: recruits beta-arrestin to the human beta2-adrenergic receptor. beta-arrestin recruitment to beta2AR, cell-based reporter. AID 492947. Potency, µM (titrated, usually from 46.1 µM), actives largely listed as activators. P07550. 330,000 tested, 0.02% active; also: nearly all actives have a fitted effect of over 65% in size
RORg inh: blocks mouse ROR gamma transcriptional activity | P51450 | AID 2551 | Drosophila S2 Gal4-RORgamma UAS-luciferase reporter, 20 h | 310,000 tested, 5.4% active | Potency, µM (titrated, usually from 53.6 µM), hits mostly inhibitors; also: nearly all actives have a fitted effect of over 60% in size
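Schneider cells (Drosophila), stable Gal4 DBD–ROR gamma + UAS-luc; 1 hr cmpd preincubation; Cu2+ induction 700 uM final; 20 hr ambient; luminescence.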
Gal4-VP16 FLuc: counter-screen for ROR gamma inhibitors: Gal4-VP16 reporter; Drosophila S2 Gal4-VP16 UAS-luciferase, luminescence, 20 h; Potency, µM (top dose mostly 53.6 µM), hits mostly inhibitors; 310,000 tested, 3.5% active; AID 2546;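 also: Gal4-VP16 expression switched on by copper sulfate through the metallothionein promoter; nearly all actives have a fitted effect of over 50% in size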
NPSR antagonist: neuropeptide S receptor (human) antagonism, cAMP; CHO-NPSR cells, cAMP TR-FRET, antagonist mode; 220,000 tested, 1% active; AID 1461; Potency, µM (highest dose often 38.3 µM), hits mostly inhibitors; Q6W5P4; also: nearly all actives have a fitted effect of over 50% in size
Target sequence (Q6W5P4 whole entry, looked up): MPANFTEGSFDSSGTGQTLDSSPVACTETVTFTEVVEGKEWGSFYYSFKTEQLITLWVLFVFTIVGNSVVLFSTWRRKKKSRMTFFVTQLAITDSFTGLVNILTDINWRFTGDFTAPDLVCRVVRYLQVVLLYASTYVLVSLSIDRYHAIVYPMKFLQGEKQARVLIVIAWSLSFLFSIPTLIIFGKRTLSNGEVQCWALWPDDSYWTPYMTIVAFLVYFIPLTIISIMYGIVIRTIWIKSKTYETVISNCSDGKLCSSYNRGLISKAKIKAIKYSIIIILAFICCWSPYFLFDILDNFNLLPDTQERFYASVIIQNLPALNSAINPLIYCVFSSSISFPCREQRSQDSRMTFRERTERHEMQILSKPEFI
Each line names hits and unclear results; the compound was inactive in the other large screens. Calls follow the shape of the dose curve; as a rule, active = well fitted curve in the direction sought with a large enough effect; inconclusive = small, poorly fitted or top-dose-only effect, or another doubt; inactive = no such curve, though single readings can be large; an effect the other way counts as inactive or inconclusive.

O=C(CSc1nnnn1-c1ccc(F)cc1)Nc1ccccc1F	none (no result: NPSR antagonist)
c1ccc(CCNc2ncnc3sccc23)nc1	RORg inh inconclusive, Gal4-VP16 FLuc 15.8µM
Cn1c(CSCCOc2ccccc2)n[nH]c1=S	RORg inh 1µM, Gal4-VP16 FLuc inconclusive
CC(C)CN=Cc1c(O)c([N+](=O)[O-])cc2oc3c(c12)CCCC3	NPSR antagonist inconclusive
COc1ncc2ncc(=O)n(C[C@H]3CCCO3)c2n1	none (no result: B2AR arrestin, NPSR antagonist)
COc1cccc2cc(C(=O)NC3CC4CCC3C4)oc12 (stereo not given)	none (no result: NPSR antagonist)
COc1ccc(C(=O)OCCN2CCN(C3=NS(=O)(=O)c4ccccc43)CC2)cc1OC	none (no result: NPSR antagonist)
O=C(/C=C/c1ccccc1)Nc1cccc(C(=O)O)c1	RORg inh 3.98µM, Gal4-VP16 FLuc 5.62µM
Cc1c(Cl)cccc1NC(=O)Cc1cccs1	none (no result: NPSR antagonist)
CC(NC(=O)/C(C#N)=C1\N=C(NC(=O)c2cccs2)c2ccccc21)c1ccccc1 (stereo not given)	none
COC(=O)[C@@]1(Cc2ccc(F)cc2)[C@H]2c3cc(C(=O)N4CCCC4)n(Cc4c(CO)[nH]cc(C)c4=O)c3C[C@H]2CN1C(=O)c1ccccc1	none (no result: B2AR arrestin, NPSR antagonist)
COc1ccc(OCC(=O)Nc2cccc3ncccc23)cc1	none
COC(=O)c1ccc(-c2nc(O)c(C)s2)cc1	none
CSc1ncccc1C(=O)Nc1nccs1	RORg inh 10µM (no result: NPSR antagonist)
Cc1ccc2nc(-c3ccc(NS(C)(=O)=O)cc3)cc(-c3ccccc3)c2c1	RORg inh inconclusive, Gal4-VP16 FLuc 22µM, NPSR antagonist inconclusive
CS(=O)(=O)N1CCC(c2noc(-c3ccc(C(F)(F)F)cc3)n2)CC1	RORg inh inconclusive, Gal4-VP16 FLuc 10µM
COC(=O)[C@@]1(Cc2ccc(F)cc2)[C@H]2c3cc(C(=O)N(C)C)n(CC4CC4)c3C[C@H]2CN1C(=O)c1ccccc1	none (no result: B2AR arrestin, NPSR antagonist)
O=C(Nc1nc(-c2ccccn2)cs1)c1cc2ccccc2o1	RORg inh 1.58µM, Gal4-VP16 FLuc 11.2µM
CCCCCCC#CC1C=CC(OC(C)=O)C(COC(C)=O)O1 (stereo not given)	none (no result: B2AR arrestin, NPSR antagonist)
O=C(N/N=C1\C(=O)c2cccc3cccc1c23)c1ccc(O)cc1	RORg inh 0.071µM, Gal4-VP16 FLuc 0.32µM
C=CCc1cccc(/C=N/NC(=O)CNc2ccccc2)c1O	RORg inh 1.58µM, Gal4-VP16 FLuc inconclusive (no result: B2AR arrestin)
CCCN(C(=O)COC(=O)c1[nH]c(C)c(C(=O)OC)c1C)c1c(N)n(Cc2ccccc2)c(=O)[nH]c1=O	none (no result: RORg inh, Gal4-VP16 FLuc, NPSR antagonist)
COc1nn(CC(=O)N2N=C(C)CC2(O)C(F)(F)F)cc1[N+](=O)[O-] (stereo not given)	RORg inh 3.2µM
Cc1ccc(S(=O)(=O)Nc2cccc3cccnc23)c([N+](=O)[O-])c1	RORg inh 0.79µM, Gal4-VP16 FLuc 0.89µM (no result: NPSR antagonist)
CCCN(CC(=O)Nc1cc(Cl)ccc1Cl)C(=O)c1ccccc1SCC(=O)N1CCCC1	none (no result: RORg inh, Gal4-VP16 FLuc, NPSR antagonist)
COc1ccc(OC)c(NC(=O)CCn2c(=S)[nH]c3ccccc3c2=O)c1	none (no result: NPSR antagonist)
CCCN1CCC(Oc2cccc(C(=O)NCCc3ccccc3)c2)CC1	none (no result: NPSR antagonist)
COc1ccc(C(=O)NNC(=O)C(=O)/C=C(\O)c2ccc(C)cc2)cc1	RORg inh 12.6µM, Gal4-VP16 FLuc inconclusive (no result: NPSR antagonist)
CN1CCN(C(=O)c2cc(COc3c(F)cccc3F)on2)CC1c1ccccc1 (stereo not given)	RORg inh 7.1µM, Gal4-VP16 FLuc 7.1µM, NPSR antagonist inconclusive
CCSC[C@H](NC(=O)[C@H](C)N)C(=O)N[C@@H](CC(=O)O)C(=O)N[C@H](C(=O)N[C@@H](C)C(=O)N[C@H](C(=O)N[C@@H](CSCC)C(=O)N[C@H](C(=O)N[C@H](C(=O)N[C@@H](Cc1cnc[nH]1)C(=O)N[C@@H](CCCNC(=N)N)C(=O)N[C@@H](CC(C)C)C(=O)N[C@@H](C)C(=O)NCC(=O)N[C@@H](CC(C)C)C(=O)N[C@@H](CC(C)C)C(=O)N[C@@H](CO)C(=O)N[C@@H](CCCNC(=N)N)C(=O)N[C@@H](CO)C(=O)NCC(=O)NCC(=O)N[C@H](C(=O)N[C@H](C(=O)N[C@@H](CCCCN)C(=O)N[C@@H](CC(N)=O)C(=O)N[C@@H](CC(N)=O)C(=O)N[C@@H](Cc1ccccc1)C(=O)N[C@H](C(=O)N1CCC[C@H]1C(=O)N[C@H](C(=O)N[C@@H](CC(N)=O)C(=O)N[C@H](C(=O)NCC(=O)N[C@@H](CO)C(=O)N[C@@H](CCCCN)C(=O)N[C@@H](C)C(=O)N[C@@H](Cc1ccccc1)C(N)=O)C(C)C)[C@@H](C)O)C(C)C)C(C)C)C(C)C)[C@@H](C)O)C(C)C)[C@@H](C)O)[C@@H](C)O	none (no result: B2AR arrestin, NPSR antagonist)
CCc1ccc(-c2nc(NC(=S)NC(=O)c3cccs3)sc2C)cc1	RORg inh inconclusive, Gal4-VP16 FLuc 3.16µM
O=C(Cn1sc2ccccc2c1=O)NC12CC3CC(CC(C3)C1)C2	RORg inh 3.5µM, Gal4-VP16 FLuc 0.5µM, NPSR antagonist inconclusive
O=C(O)c1ccccc1N/N=C\c1ccnc2ccccc12	RORg inh 5.01µM, Gal4-VP16 FLuc inconclusive
CCn1nc(C)c(/C=N/NC(=O)Cn2nccc2C)c1C	none
CCCc1ncc(C(O)(c2ccccc2)c2ccccc2)n1C	RORg inh 14.1µM
CCC(=O)NC(=S)Nc1cccc(Cl)c1N1CCCC1	RORg inh 1.1µM, Gal4-VP16 FLuc inconclusive
CN(C)c1ccc(-c2nc(NC3CCNCC3)c3ccccc3n2)cc1	RORg inh inconclusive (no result: B2AR arrestin, NPSR antagonist)
O=C(O)c1ccc(N/N=C/c2ccc(OC(=O)c3ccccc3Cl)cc2)cc1	RORg inh 0.398µM, Gal4-VP16 FLuc 0.316µM
O=C(NC(=S)N1CCCCC1)c1cccnc1	RORg inh 0.71µM, Gal4-VP16 FLuc 3.2µM
CCCCCCn1nc(C(=O)Nc2nc3c(s2)CCCC3)c2ccccc2c1=O	RORg inh 10µM
Cc1ccc(SCCC(=O)N/N=C/c2ccccc2O)cc1	RORg inh 0.63µM, Gal4-VP16 FLuc 0.63µM
C=CCNC(=S)NNc1nc(N2CCCC2)nc(N2CCCC2)n1	RORg inh 2.2µM, Gal4-VP16 FLuc 18µM (no result: NPSR antagonist)
Cc1ccc(C(=O)Oc2ccc(/C=C3\C(=N)N4N=C(N5CCOCC5)SC4=NC3=O)cc2)cc1	RORg inh inconclusive, Gal4-VP16 FLuc 12.6µM (no result: NPSR antagonist)
Cc1cccc(OCCCC(=O)Nc2nc3ccccc3[nH]2)c1	RORg inh 14.1µM
NC(=S)c1cnn2c(-c3cccc(C(F)(F)F)c3)ccnc12	RORg inh 4µM, Gal4-VP16 FLuc 10µM (no result: NPSR antagonist)
CCNC(=S)NNC(=O)c1cccs1	RORg inh 11µM
O=C(NC(=S)NC1CCCCCCCCCCC1)c1cccnc1	none
Cc1cc2oc(=O)cc(Cn3nnc(-c4ccc(Cl)cc4)n3)c2cc1C(C)C	none
CCOC(=O)N/N=C1/C[C@@H](O)[C@@H](O)[C@@H]2[C@@H]3C(=O)N(C[C@@H]4CCCO4)C(=O)[C@H]3CC[C@@H]12	none (no result: B2AR arrestin, NPSR antagonist)
COc1ccc(OC)c(C2=Nn3c(nnc3-c3cc(OC)ccc3OC)SC2)c1	none (no result: B2AR arrestin, NPSR antagonist)
C=CCc1cccc(/C=N/NC(=O)CNc2cccc3ccccc23)c1O	RORg inh 0.562µM, Gal4-VP16 FLuc 1.12µM
c1ccc(CN2CCN(c3nc(NCc4ccco4)c4ccccc4n3)CC2)cc1	RORg inh inconclusive, Gal4-VP16 FLuc inconclusive, NPSR antagonist 10µM
Cc1nc(=S)c2ccccc2[nH]1	RORg inh 10µM, Gal4-VP16 FLuc inconclusive
COCCNC(=O)CSc1nc2nn(-c3ccccc3)c(=O)c-2c2n1CCCCC2	none
COc1ccc(CCNC(=S)NC(=O)c2ccccc2)cc1OC	RORg inh 4.5µM, Gal4-VP16 FLuc 7.1µM
CCCCC(=O)Nc1nnc(CCc2ccccc2)s1	none (no result: NPSR antagonist)
COC(=O)c1ccc(NC(=S)NC(=O)c2cc(-c3ccccc3)nc3ccccc23)cc1	RORg inh 0.45µM, Gal4-VP16 FLuc 2µM
C=CCn1c(COc2ccc(Cl)cc2)nnc1SCC(=O)N/N=C/c1cccc(O)c1	none
CC(/C=N/Nc1nc(C)cc(=O)[nH]1)=C\c1ccccc1	Gal4-VP16 FLuc inconclusive
O=C(O)c1cc(-c2ccc3ccccc3n2)nc2ccccc12	RORg inh 5µM, Gal4-VP16 FLuc 11µM (no result: NPSR antagonist)
CCCCNC(=S)NNC(=O)c1csc(C)c1	none
